From the supplement of paper PMC10515830
Counter-ions that a name gives are not always drawn.

Tested on: Danio rerio larvae (5 dpf)
Experiment: difference in habituation to acoustic stimuli vs DMSO (percentage points); higher = more habituation than DMSO
Settings: 10 µM; exposure time 6 h
Outline: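 Wild-type 5 dpf zebrafish larvae in 96-well plates were given 100 µL egg water containing library compound at 10 µM final for 6 h. After 3 h of exposure, plates at 28.5 ℃ were photographed every 6 s during a 3-h programme of moving lines and 100 ms, 400Hz tones. Z-LaP Tracker (a DeepLabCut model) quantified each behaviour, averaged over 48 larvae per compound. Values are the compound mean minus the DMSO-vehicle control, in percentage points.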

| Compound | difference in habituation to acoustic stimuli |
| --- | --- |
| CN(C)C(=O)Oc1ccc[n+](C)c1 [Pyridostigmine (bromide)] | 4.7 |
| O=[N+]([O-])O[C@H]1CO[C@H]2[C@@H]1OC[C@H]2O[N+](=O)[O-] [Isosorbide Dinitrate] | 1.13 |
| CN1[C@@H]2CC[C@H]1C[C@@H](OC(=O)C(CO)c1ccccc1)C2 (some centres not stated) [Atropine] | -0.323 |
| N[C@@H]1C[C@H]1c1ccccc1 [Tranylcypromine (hydrochloride)] | -1.86 |
| C[C@H](N)[C@H](O)c1ccc(O)c(O)c1 [Levonordefrin] | -5.57 |
| O=c1[nH]c2ccccc2n1C1CCN(CCCC(c2ccc(F)cc2)c2ccc(F)cc2)CC1 [Pimozide] | -11 |
| C=CCN1CC[C@]23c4c5ccc(O)c4O[C@H]2[C@@H](OCCOCCOCCOCCOCCOCCOCCOC)CC[C@@]3(O)[C@H]1C5 [Naloxegol (oxalate)] | 5.19 |
| C[C@]12CC[C@H](O)CC1=CC[C@@H]1[C@@H]2CC[C@]2(C)C(=O)CC[C@@H]12 [Dehydroepiandrosterone] | 1.51 |
| Cc1cccc([C@H](C)c2c[nH]cn2)c1C [Dexmedetomidine (hydrochloride)] | -7.14 |
| O=P1(N(CCCl)CCCl)NCCCO1 (configuration not stated) [Cyclophosphamide (hydrate)] | -0.439 |
| COc1cc([C@@H]2c3cc4c(cc3[C@H](O)[C@H]3COC(=O)[C@H]23)OCO4)cc(OC)c1OC [Podophyllotoxin] | 2.01 |
| CC1=C[C@]23C(=O)[C@@H](C=C(CO)[C@@H](O)[C@]2(O)[C@H]1O)[C@H]1[C@@H](C[C@H]3C)C1(C)C [Ingenol] | 4.35 |
